Pf Dd2 growth: qHTS Primary assay for Inhibitors of Plasmodium falciparum Dd2 growth in vitro. Potency, µM (titrated, usually from 28.9 µM), usual class: inhibitors. 120,000 tested, 4.3% active. AID 1347417, 2020. P. falciparum Dd2 growth, SYBR Green, 72 h; active means well fitted inhibition curve with a large enough effect; further: nearly all actives have a fitted effect of over 65% in size
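Infected erythrocytes (Dd2, 0.3% parasitemia, 2.5% hematocrit final) are added to compound in RPMI-1640/Albumax II medium, grown 72 h at 37C in low oxygen, then lysed with saponin/Triton-X containing SYBR Green and read by fluorescence.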
Large screens that a line does not name were inactive; ! = not confirmed by another sample. This excerpt belongs to a sample that is enriched for hits.

Cc1cccc(CNC(=O)c2c(C)noc2-c2ccc(C(C)(C)C)cc2)c1	none
O=C1NCCCCCCN(S(=O)(=O)c2cccc(F)c2)[C@H]2CCC[C@@H]12	none
O=C(c1ccoc1)N1CCC(Nc2cccnc2)C1 (configuration not stated)	none
O=C1COCC2(CN1)CN(Cc1ccc(Cl)cc1)C2	none
Cc1nn2c(c1-c1ccccc1Oc1ccccc1)N(CC1CC1)CCC2	none
COc1cc(Cl)ccc1OCc1nc2c(n1Cc1ccccc1)C(=O)N(CC1CCOCC1)CCN2	none
C=CCN1CC2(CCC1=O)CCN(C(=O)C1CCc3ccccc31)CC2 (configuration not stated)	none
Cc1ccc(C(=O)/C=C/c2cn(CC(O)CN3CCc4ccccc43)c3ccccc23)cc1 (configuration not stated)	Pf Dd2 growth 5.6µM
Cn1nc(OC(C)(C)C(=O)NCCOc2ccccc2)c2cc(CN3CCCC3)ccc21	none
COc1cccc(-c2cn3c(n2)N(C(=O)C2CCC2)CCC3)c1	none
COc1cc(C2C(C(=O)Nc3ccc(Cl)cc3)=C(C)Nc3nc(SC)nn32)cc(OC)c1OC (configuration not stated)	none
C=CCN(C)C(=O)C[C@@H]1c2nc(NC(=O)c3ccc(OC)cc3)sc2C[C@@H]2[C@](C)(CO)[C@H](O)CC[C@]21C	none
Cc1ccc(-n2nc(C)c([C@@H]3C=C[C@@H](NCc4ccc(N(C)C)cc4)C3)c2C)cc1Cl	none
O=C(NCc1cccc(F)c1)N1CC(c2nnc(-c3ccncc3)o2)C2(CCOCC2)C1 (configuration not stated)	none
CC(C)c1ccc(C2N=C(N)Nc3nc4ccccc4n32)cc1 (configuration not stated)	Pf Dd2 growth 3.16µM
Cc1noc([C@@H]2CN(Cc3ccccc3C(F)(F)F)C[C@H]2CO)n1	none
O=C1CN(C(=O)CCC(=O)N2CCC(CCOc3ccc(F)cc3)C2)c2ccccc2N1 (configuration not stated)	none
Cc1ccccc1Cn1c(SCc2ccc(C(=O)NC(C)c3ccccc3)cc2)nc2ccncc21 (configuration not stated)	Pf Dd2 growth 6.3µM
C[C@]1(CO)C2CC[C@@H](O)[C@@H](CC(=O)N3CCCC3)[C@]2(C)CC[C@H]1OC(=O)Nc1ccccc1 (some centres not stated)	Pf Dd2 growth 8.9µM
CO[C@H]1[C@H](NC(=O)c2cc3ccccc3n2C)c2ccccc2C12CCNCC2	Pf Dd2 growth 7.9µM
COc1ccc(Cl)cc1NC(=O)Cn1c(N2CCCCC2)nc(C)c(C)c1=O	none
O=C(Nc1ccc2c(c1)CCC2)c1nnn2c1COC(c1ccc(F)cc1)C2 (configuration not stated)	none
COC(=O)c1c(NC(=O)/C=C/c2ccc(OC)c(OC)c2)sc2c1CCC2	none
COCc1cc(C[C@@H]2C[C@H](NC(=O)c3ccco3)C2(C)C)no1	Pf Dd2 growth 10µM
COc1ccccc1N1CCN(Cc2cc(COC(C)C)c3cccnc3c2O)CC1	Pf Dd2 growth 1.6µM
CN(C1CCc2nn(C)c(=O)n2CC1)S(=O)(=O)c1cccc(C#N)c1 (configuration not stated)	none
CC1(C(=O)NCc2cccs2)CCCCC(=O)N1 (configuration not stated)	none
Cc1ccc(-n2nc(C)c([C@H]3C=C[C@@H](OC(=O)Nc4cccc(F)c4)C3)c2C)cc1Cl	Pf Dd2 growth 11.2µM
CCCNc1ncnc2onc(C)c12	none
CCNC(=O)c1cccc2c1CCN2C(=O)Nc1ccc(C)cc1	none
Cc1ccc(C(=O)N2C[C@@H](CN3CCCN(C)CC3)[C@@H](CO)C2)nc1	none
COCc1cc(CNc2nccc(-c3ccccn3)n2)[nH]n1	none
COCC(=O)N[C@@H]1CN(Cc2cccc(OC)n2)CC[C@@H]1c1nc(C)no1	none
CNC(=O)c1noc([C@@H]2CC(F)(F)CN2C(=O)CCOC)n1	none
CO[C@H]1C(=O)N(C(C)C)[C@H]1C1CCN(S(=O)(=O)c2c(C)nn(C)c2C)CC1	none
Cc1c(CC(=O)NCC2CC2)c2c(n1Cc1ccccc1F)CCCC2=O	none
CC(C)CCNC(=O)CC1CCCN(c2cn[nH]c(=O)c2)C1 (configuration not stated)	none
CCc1ncc(CN2CCCC23CCN(c2ccc(C(F)(F)F)cn2)CC3)cn1	Pf Dd2 growth 7.94µM
Cc1ccc(NS(=O)(=O)c2ccc3c(c2)NC(=O)CCS3)cc1C	Pf Dd2 growth 10µM
Cc1ccc(Cn2c(CN3CCC(C(=O)NCc4ccccc4C)CC3)cc3ccccc32)cc1	none
Cc1ncc(C(=O)N2CCCC(c3cccc(C(=O)O)c3)C2)c(=O)[nH]1 (configuration not stated)	none
CC1(COc2cccnc2)COc2ccc(C(=O)NCc3cccs3)cc2N1 (configuration not stated)	none
COc1cc(-c2nc(-c3cccc(Cl)c3)c(-c3ccccc3)[nH]2)cc(OC)c1OC	Pf Dd2 growth 10µM
CCCCc1nn(CC(=O)NCc2noc(C3CCCO3)n2)c(=O)n1CC (configuration not stated)	none
CN(C)c1cccc(C(=O)N2CCC(c3c[nH]c4ccccc34)(c3c[nH]c4ccccc34)CC2)c1	Pf Dd2 growth 4µM
O=C(COc1ccccc1)NCC(=O)N1CCCCCNC(=O)CC1c1ccccc1 (configuration not stated)	none
Cc1cnc(C(=O)N[C@@H]2CCC[C@@H]2C(=O)NCc2c(C)n[nH]c2C)cn1	none
CCc1nnc2ccc(N3CCCCC3)nn12	none
COCCN1C(=O)[C@H]2CN(Cc3cccc(C(F)(F)F)c3)C[C@H]2C1=O	none
COCC(=O)Nc1ccc(-c2c(-c3cccc(OC)c3)nn(-c3ccccc3)c2OC(C)=O)cc1	none
CN(Cc1ccco1)C(=O)c1cccc2c1CCN2C(=O)Nc1ccccc1	none
COc1ccc(-n2nc(C(=O)N(C)c3cc(C)ccc3C)c3c4ccccc4n(C)c3c2=O)cc1Cl	none
CCc1nc2ccc(C(=O)N3CCN(c4ccccc4)CC3)cc2nc1CC	Pf Dd2 growth 6.3µM
CCCCNCc1ccc(OCC(O)CN2CCSCC2)c(OC)c1 (configuration not stated)	none
COc1ccc(C(=O)Nc2nc3n(n2)C(c2ccc(F)cc2)C=C(c2ccc(Cl)cc2)N3)cc1 (configuration not stated)	Pf Dd2 growth 5µM
O=C(CCC1CCCN(S(=O)(=O)c2ccc(F)cc2)C1)NCc1ccco1 (configuration not stated)	none
COc1cccc(CC(=O)NC2CCN(c3cc(-c4ccc(Cl)cc4)[nH]n3)CC2)c1	none
CCOc1ccc(CNC(=O)c2nn(-c3ccc(OC)cc3)c(=O)c3c2c2ccccc2n3C)cc1	none
O=C(Nc1nccs1)c1ccc2c(c1)OCCN(c1cccc(OC(F)(F)F)c1)C2	none
CCOc1ccc(-n2c(-c3ccc(OC)cc3)cc3c2CC(C)(C)CC3=O)cc1	none
COc1ccc(-c2cc(-c3cn[nH]c3)c3cncn3c2)cn1	none
Cc1c(Cl)cccc1NC(=O)N1C[C@@H](F)C[C@H]1C(=O)N1CCCCC1	none
O=C(Cn1c(=O)c2c(n1Cc1ccccc1)CN(Cc1ccccc1)CC2)NCc1cccc(Cl)c1	none
Cc1cc(Cn2cc3c4c(cccc42)[C@H](CC(C)C)N[C@H](C(=O)O)C3)no1	none
COc1cc(C(=O)N2CCCN(C)c3ccccc32)cc(OC)c1OC	none
COC(=O)c1ccc2nc(C[C@@H]3C[C@@H](C(C)C)[C@H](CNC(=O)C4CCCCC4)C=C3C)[nH]c2c1	Pf Dd2 growth 11.2µM
c1ccc(-c2ccnc(NCCc3c[nH]c4ccccc34)n2)nc1	none
CCOc1ccccc1CNC(=O)c1ccc2c(c1)N(Cc1ccc(C)cc1)CCS2	none
COc1ccc(-c2noc([C@@H](C)NC(=O)c3ccc4c(c3)OCO4)c2C(=O)O)cc1	none
CC(=O)N1CCC(N2CCC[C@H]2c2nc(-c3ccnc(N4CCC(C(N)=O)CC4)c3)no2)CC1	none
N#Cc1cnc(N2CCN(Cc3cncnc3)CC2)nc1N	none
